In article PMC11062922 (Nature Chemical Biology, 2023):
Read-outs that look alike come from different tables or passages of the source.

Key:
Conditions in all cases: read-out: apparent Kd, n = 1
CLK4 = tested on: CLK4
FER = tested on: FER
FLT4 = tested on: FLT4
[1] = compound concentrations:100 nM and 1000 nM (sheet 'Lestaurtinib' of Supplementary Table 1),run:Lestaurtinib_02795_R1,Plate:MR022
[2] = compound concentrations:100 nM and 1000 nM (sheet 'Lestaurtinib' of Supplementary Table 1),run:Lestaurtinib_02795_R2,Plate:MR022
[3] = compound concentrations:100 nM and 1000 nM (sheet 'Lestaurtinib' of Supplementary Table 1),run:Lestaurtinib_02802_R2,Plate:MR029
[4] = compound concentrations:100 nM and 1000 nM (sheet 'Lestaurtinib' of Supplementary Table 1),run:Lestaurtinib_02802_R3,Plate:MR029
[5] = compound concentrations:100 nM and 1000 nM (sheet 'Lestaurtinib' of Supplementary Table 1),run:Lestaurtinib_03172_R3,Plate:MR031
[6] = compound concentrations:100 nM and 1000 nM (sheet 'Lestaurtinib' of Supplementary Table 1),run:Lestaurtinib_03252_R2,Plate:MR032
[7] = compound concentrations:100 nM and 1000 nM (sheet 'Lestaurtinib' of Supplementary Table 1),run:Lestaurtinib_03260_R1,Plate:MR033
[8] = compound concentrations:100 nM and 1000 nM (sheet 'Lestaurtinib' of Supplementary Table 1),run:Lestaurtinib_03260_R2,Plate:MR033
[9] = compound concentrations:100 nM and 1000 nM (sheet 'Lestaurtinib' of Supplementary Table 1),run:Lestaurtinib_03260_R3,Plate:MR033
[10] = compound concentrations:100 nM and 1000 nM (sheet 'Lestaurtinib' of Supplementary Table 1),run:Lestaurtinib_02339_R1,Plate:MR001
[11] = compound concentrations:100 nM and 1000 nM (sheet 'Lestaurtinib' of Supplementary Table 1),run:Lestaurtinib_02339_R2,Plate:MR001
[12] = compound concentrations:100 nM and 1000 nM (sheet 'Lestaurtinib' of Supplementary Table 1),run:Lestaurtinib_02364_R2,Plate:MR002

Lestaurtinib
potency estimated from few doses (CLK4; compound concentrations:100 nM and 1000 nM (sheet 'Lestaurtinib' of Supplementary Table 1),run:Lestaurtinib_02768_R3,Plate:MR028): 50.7 nM | potency estimated from few doses (CLK4; [1]): 63.3 nM | potency estimated from few doses (CLK4; [2]): 42.4 nM | potency estimated from few doses (CLK4; [3]): 62.9 nM | potency estimated from few doses (CLK4; [4]): 42.9 nM | potency estimated from few doses (CLK4; compound concentrations:100 nM and 1000 nM (sheet 'Lestaurtinib' of Supplementary Table 1),run:Lestaurtinib_02896_R1,Plate:MR030): 45.2 nM | potency estimated from few doses (CLK4; compound concentrations:100 nM and 1000 nM (sheet 'Lestaurtinib' of Supplementary Table 1),run:Lestaurtinib_02896_R2,Plate:MR030): 44.9 nM | potency estimated from few doses (CLK4; [5]): 82.5 nM | potency estimated from few doses (CLK4; [6]): 38.7 nM | potency estimated from few doses (CLK4; [7]): 95 nM | potency estimated from few doses (CLK4; [8]): 130 nM | potency estimated from few doses (CLK4; [9]): 60.5 nM | potency estimated from few doses (FER; [10]): 361 nM | potency estimated from few doses (FER; [11]): 254 nM | potency estimated from few doses (FER; compound concentrations:100 nM and 1000 nM (sheet 'Lestaurtinib' of Supplementary Table 1),run:Lestaurtinib_02339_R3,Plate:MR001): 336 nM | potency estimated from few doses (FER; compound concentrations:100 nM and 1000 nM (sheet 'Lestaurtinib' of Supplementary Table 1),run:Lestaurtinib_02364_R1,Plate:MR002): 298 nM | potency estimated from few doses (FER; [12]): 396 nM | potency estimated from few doses (FER; compound concentrations:100 nM and 1000 nM (sheet 'Lestaurtinib' of Supplementary Table 1),run:Lestaurtinib_02367_R1,Plate:MR003): 327 nM | potency estimated from few doses (FER; compound concentrations:100 nM and 1000 nM (sheet 'Lestaurtinib' of Supplementary Table 1),run:Lestaurtinib_02367_R2,Plate:MR003): 319 nM | potency estimated from few doses (FER; compound concentrations:100 nM and 1000 nM (sheet 'Lestaurtinib' of Supplementary Table 1),run:Lestaurtinib_02367_R3,Plate:MR003): 310 nM | potency estimated from few doses (FER; compound concentrations:100 nM and 1000 nM (sheet 'Lestaurtinib' of Supplementary Table 1),run:Lestaurtinib_02381_R1,Plate:MR004): 385 nM | potency estimated from few doses (FER; compound concentrations:100 nM and 1000 nM (sheet 'Lestaurtinib' of Supplementary Table 1),run:Lestaurtinib_02381_R2,Plate:MR004): 362 nM | potency estimated from few doses (FER; compound concentrations:100 nM and 1000 nM (sheet 'Lestaurtinib' of Supplementary Table 1),run:Lestaurtinib_02381_R3,Plate:MR004): 336 nM | potency estimated from few doses (FER; compound concentrations:100 nM and 1000 nM (sheet 'Lestaurtinib' of Supplementary Table 1),run:Lestaurtinib_02407_R3,Plate:MR005): 459 nM | potency estimated from few doses (FER; compound concentrations:100 nM and 1000 nM (sheet 'Lestaurtinib' of Supplementary Table 1),run:Lestaurtinib_02422_R3,Plate:MR006): 307 nM | potency estimated from few doses (FER; compound concentrations:100 nM and 1000 nM (sheet 'Lestaurtinib' of Supplementary Table 1),run:Lestaurtinib_02437_R2,Plate:MR007): 347 nM | potency estimated from few doses (FER; compound concentrations:100 nM and 1000 nM (sheet 'Lestaurtinib' of Supplementary Table 1),run:Lestaurtinib_02437_R3,Plate:MR007): 30.6 nM | potency estimated from few doses (FER; compound concentrations:100 nM and 1000 nM (sheet 'Lestaurtinib' of Supplementary Table 1),run:Lestaurtinib_02438_R1,Plate:MR008): 352 nM | potency estimated from few doses (FER; compound concentrations:100 nM and 1000 nM (sheet 'Lestaurtinib' of Supplementary Table 1),run:Lestaurtinib_02438_R2,Plate:MR008): 345 nM | potency estimated from few doses (FER; compound concentrations:100 nM and 1000 nM (sheet 'Lestaurtinib' of Supplementary Table 1),run:Lestaurtinib_02438_R3,Plate:MR008): 356 nM | potency estimated from few doses (FER; compound concentrations:100 nM and 1000 nM (sheet 'Lestaurtinib' of Supplementary Table 1),run:Lestaurtinib_02443_R1,Plate:MR009): 347 nM | potency estimated from few doses (FER; compound concentrations:100 nM and 1000 nM (sheet 'Lestaurtinib' of Supplementary Table 1),run:Lestaurtinib_02443_R2,Plate:MR009): 358 nM | potency estimated from few doses (FER; compound concentrations:100 nM and 1000 nM (sheet 'Lestaurtinib' of Supplementary Table 1),run:Lestaurtinib_02473_R2,Plate:MR010): 343 nM | potency estimated from few doses (FER; compound concentrations:100 nM and 1000 nM (sheet 'Lestaurtinib' of Supplementary Table 1),run:Lestaurtinib_02482_R1,Plate:MR011): 406 nM | potency estimated from few doses (FER; compound concentrations:100 nM and 1000 nM (sheet 'Lestaurtinib' of Supplementary Table 1),run:Lestaurtinib_02482_R2,Plate:MR011): 336 nM | potency estimated from few doses (FER; compound concentrations:100 nM and 1000 nM (sheet 'Lestaurtinib' of Supplementary Table 1),run:Lestaurtinib_02487_R1,Plate:MR012): 221 nM | potency estimated from few doses (FER; compound concentrations:100 nM and 1000 nM (sheet 'Lestaurtinib' of Supplementary Table 1),run:Lestaurtinib_02496_R1,Plate:MR013): 306 nM | potency estimated from few doses (FER; compound concentrations:100 nM and 1000 nM (sheet 'Lestaurtinib' of Supplementary Table 1),run:Lestaurtinib_02566_R1,Plate:MR014): 269 nM | potency estimated from few doses (FER; compound concentrations:100 nM and 1000 nM (sheet 'Lestaurtinib' of Supplementary Table 1),run:Lestaurtinib_02572_R2,Plate:MR015): 259 nM | potency estimated from few doses (FER; compound concentrations:100 nM and 1000 nM (sheet 'Lestaurtinib' of Supplementary Table 1),run:Lestaurtinib_02572_R3,Plate:MR015): 447 nM | potency estimated from few doses (FER; compound concentrations:100 nM and 1000 nM (sheet 'Lestaurtinib' of Supplementary Table 1),run:Lestaurtinib_02584_R1,Plate:MR017): 332 nM | potency estimated from few doses (FER; compound concentrations:100 nM and 1000 nM (sheet 'Lestaurtinib' of Supplementary Table 1),run:Lestaurtinib_02584_R3,Plate:MR017): 351 nM | potency estimated from few doses (FER; compound concentrations:100 nM and 1000 nM (sheet 'Lestaurtinib' of Supplementary Table 1),run:Lestaurtinib_02601_R2,Plate:MR018): 394 nM | potency estimated from few doses (FER; compound concentrations:100 nM and 1000 nM (sheet 'Lestaurtinib' of Supplementary Table 1),run:Lestaurtinib_02601_R3,Plate:MR018): 42.4 nM | potency estimated from few doses (FER; compound concentrations:100 nM and 1000 nM (sheet 'Lestaurtinib' of Supplementary Table 1),run:Lestaurtinib_02606_R2,Plate:MR019): 83.6 nM | potency estimated from few doses (FER; compound concentrations:100 nM and 1000 nM (sheet 'Lestaurtinib' of Supplementary Table 1),run:Lestaurtinib_02606_R3,Plate:MR019): 355 nM | potency estimated from few doses (FER; compound concentrations:100 nM and 1000 nM (sheet 'Lestaurtinib' of Supplementary Table 1),run:Lestaurtinib_02624_R3,Plate:MR020): 365 nM | potency estimated from few doses (FER; compound concentrations:100 nM and 1000 nM (sheet 'Lestaurtinib' of Supplementary Table 1),run:Lestaurtinib_02724_R2,Plate:MR021): 436 nM | potency estimated from few doses (FER; compound concentrations:100 nM and 1000 nM (sheet 'Lestaurtinib' of Supplementary Table 1),run:Lestaurtinib_02748_R1,Plate:MR024): 268 nM | potency estimated from few doses (FER; compound concentrations:100 nM and 1000 nM (sheet 'Lestaurtinib' of Supplementary Table 1),run:Lestaurtinib_02748_R3,Plate:MR024): 278 nM | potency estimated from few doses (FER; compound concentrations:100 nM and 1000 nM (sheet 'Lestaurtinib' of Supplementary Table 1),run:Lestaurtinib_02752_R1,Plate:MR025): 356 nM | potency estimated from few doses (FER; compound concentrations:100 nM and 1000 nM (sheet 'Lestaurtinib' of Supplementary Table 1),run:Lestaurtinib_02752_R2,Plate:MR025): 297 nM | potency estimated from few doses (FER; compound concentrations:100 nM and 1000 nM (sheet 'Lestaurtinib' of Supplementary Table 1),run:Lestaurtinib_02752_R3,Plate:MR025): 327 nM | potency estimated from few doses (FER; compound concentrations:100 nM and 1000 nM (sheet 'Lestaurtinib' of Supplementary Table 1),run:Lestaurtinib_02765_R1,Plate:MR026): 564 nM | potency estimated from few doses (FER; compound concentrations:100 nM and 1000 nM (sheet 'Lestaurtinib' of Supplementary Table 1),run:Lestaurtinib_02765_R2,Plate:MR026): 481 nM | potency estimated from few doses (FER; compound concentrations:100 nM and 1000 nM (sheet 'Lestaurtinib' of Supplementary Table 1),run:Lestaurtinib_02765_R3,Plate:MR026): 549 nM | potency estimated from few doses (FER; compound concentrations:100 nM and 1000 nM (sheet 'Lestaurtinib' of Supplementary Table 1),run:Lestaurtinib_02766_R1,Plate:MR027): 277 nM | potency estimated from few doses (FER; compound concentrations:100 nM and 1000 nM (sheet 'Lestaurtinib' of Supplementary Table 1),run:Lestaurtinib_02766_R2,Plate:MR027): 25.3 nM | potency estimated from few doses (FER; compound concentrations:100 nM and 1000 nM (sheet 'Lestaurtinib' of Supplementary Table 1),run:Lestaurtinib_02766_R3,Plate:MR027): 321 nM | potency estimated from few doses (FER; [1]): 454 nM | potency estimated from few doses (FER; [2]): 356 nM | potency estimated from few doses (FER; compound concentrations:100 nM and 1000 nM (sheet 'Lestaurtinib' of Supplementary Table 1),run:Lestaurtinib_02795_R3,Plate:MR022): 372 nM | potency estimated from few doses (FER; [3]): 296 nM | potency estimated from few doses (FER; [4]): 12.4 nM | potency estimated from few doses (FER; compound concentrations:100 nM and 1000 nM (sheet 'Lestaurtinib' of Supplementary Table 1),run:Lestaurtinib_03172_R2,Plate:MR031): 386 nM | potency estimated from few doses (FER; [5]): 315 nM | potency estimated from few doses (FER; [6]): 25 nM | potency estimated from few doses (FER; [7]): 469 nM | potency estimated from few doses (FER; [8]): 487 nM | potency estimated from few doses (FER; [9]): 351 nM | potency estimated from few doses (FLT4; [10]): 345 nM | potency estimated from few doses (FLT4; [11]): 300 nM | potency estimated from few doses (FLT4; [12]): 289 nM
